Results on three molecules are retold here after PubChem BioAssay (NCI).

Test in all cases: NCI-60 one-dose screen, 48 h (100 = growth as untreated, 0 = no growth, -100 = all killed)
The subject of assay [1] is NCI-H226 lung. Particulars: 10 µM.
In assay [2] the test system is NCI-H322M lung. The note with it: 10 µM.
Assay [3] relates to HOP-62 NSCLC. Particulars: 10 µM.
Assay [4] relates to NCI-H460 lung. Particulars: 10 µM.
Assay [5] concerns A549/ATCC NSCLC. The note with it: 10 µM.
Assay [6] has as its system DU-145 prostate. Particulars: 10 µM.
Assay [7] deals with SF-268 CNS. The note with it: 10 µM.
Assay [8] relates to SF-295 CNS. Particulars: 10 µM.
Assay [9] has as its system SF-539 CNS. The note with it: 10 µM.
In assay [10] the test system is M14 melanoma. Particulars: 10 µM.
The test system of assay [11] is HCT-15 colon. Particulars: 10 µM.
The subject of assay [12] is HT29 colon. The note with it: 10 µM.
The subject of assay [13] is SNB-75 CNS. Particulars: 10 µM.
Assay [14] deals with SNB-19 CNS. The note with it: 10 µM.
Assay [15] deals with U251 CNS. The note with it: 10 µM.
Assay [16] concerns PC-3 prostate. Particulars: 10 µM.
In assay [17] the test system is SK-MEL-5 melanoma. The note with it: 10 µM.
Assay [18] relates to UACC-62 melanoma. Particulars: 10 µM.
Assay [19] concerns SK-MEL-28 melanoma. The note with it: 10 µM.
For assay [20], the system named is HL-60(TB) leukemia. The note with it: 10 µM unless noted.

The panel holds about 83,000 compounds, 20% with a hit somewhere; the sample as a whole holds those more often.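 Single-dose data. Exposure time 48 hours. Values below 10 considered active.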 The source made the active and inactive calls.

As for `COc1cc(OC)c(S(=O)(=O)N(CCCl)CCCl)cc1C(=O)/C=C/c1ccc(C)cc1`, the growth was 81.5% (inactive) in assay [1]; 89.1% (inactive) in [2]; 70.8% (inactive) in [3]; 31.9% (inactive) in assay [4]; 79.2% (inactive) in assay [5]; 88.3% (inactive) in assay [6]. In addition, the growth in [7] is 67.2% (inactive); in assay [8], 66.7% (inactive); in assay [9], 56.9% (inactive); in [10], 86.4% (inactive); in assay [11], 81.8% (inactive); in [12], 80.7% (inactive). Further, the growth in [13] is 90.1% (inactive); in assay [14], 29.8% (inactive); in assay [15], -2.54% (active); in assay [16], 67.6% (inactive); in assay [17], 97.5% (inactive); in assay [18], 74.3% (inactive). For the same molecule, the growth is 102% (inactive) in [19] and 65.6% (inactive) in assay [20].

Consider `CC(=C\C(=O)Oc1ccc2c3c1OC1C(O)CCC4(O)C(C2)N(CC2CCC2)CCC314)/C=C1\CCCc2ccccc21` (stereo not drawn), for which the growth in assay [1] is 56.3% (inactive); in assay [2], 69.9% (inactive); in assay [3] it was 85.6% (inactive); in [4] it was 12.1% (inactive); in assay [5] it was 48.9% (inactive); in assay [6], 82.1% (inactive). For the same molecule, the growth in assay [7] was 73.5% (inactive); in assay [8], 63.2% (inactive); in assay [9] it was 67.8% (inactive); in assay [10] it was -51.4% (active); in assay [11], 7.2% (active); in [12], 8.3% (active). The growth in assay [13] is 59.8% (inactive); in [14], 70.5% (inactive); in assay [15] it was 47.4% (inactive); in assay [16] it was 40.8% (inactive); in assay [17] it was 45.5% (inactive); in assay [18], -16.4% (active). The growth in assay [19] is 17.1% (inactive).

As for `O=C(/C=C/c1ccc(Cl)cc1Cl)c1nc2ccccc2n1Cc1ccc(F)cc1`, the growth in assay [1] was 38.7% (inactive); in assay [2] it was 69.7% (inactive); in assay [3] it was 58.2% (inactive); in assay [4], 43.8% (inactive); in assay [5], 66.5% (inactive); in [6] it was 55.4% (inactive). For the same molecule, the growth in assay [7] is 49.9% (inactive); in assay [8], 60.6% (inactive); in [9], 17.9% (inactive); in assay [10] it was 59.8% (inactive); in assay [11] it was 11.8% (inactive); in assay [12] it was 7.3% (active). Moreover, the growth in [13] was 38.6% (inactive); in assay [14] it was 57.7% (inactive); in assay [15] it was 13.4% (inactive); in [16], 29.4% (inactive); in [17] it was 74.5% (inactive); in assay [18], 40.1% (inactive). Besides, in assay [19], the growth is 74% (inactive).
